# TDP1 cell noCPT: qHTS for Inhibitors of human tyrosyl-DNA phosphodiesterase 1 (TDP1): qHTS in cells in absence of CPT | Potency, µM (highest dose often 46.2 µM), for the others: top-dose activity change, negative = growth inhibition, actives largely listed as inhibitors | DT40 Tdp1-/- hTDP1 cells, no CPT, ATP luminescence, 48 h | 420,000 compounds, 15% hits; further: on the % scale 0 is the no-effect control and ±100 the full control effect; nearly all actives have a fitted effect of over 55% in size
#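 A cellular qHTS used chicken DT40 cells lacking endogenous Tdp1 but carrying stably transfected human TDP1. Compounds were applied without camptothecin, and cell growth kinetics were judged by ATP-dependent luminescence after ≥48 hr.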
# ATXN viability: reduces viability in counter-screen for ATXN expression inhibitors; Potency, µM (series often up to 56.7 µM), hits mostly cytotoxic; S2 cells (HEK-293 line with an ATXN2-luciferase reporter) viability, CellTiter-Fluor protease fluorescence, 24 h; 400,000 compounds, 0.49% hits; further: nearly all actives have a fitted effect of over 40% in size
# TGFb SMAD3 inh: inhibitors of TGF-b signaling | HepG2 CAGA-GFP TGF-b/SMAD3 reporter, GFP fluorescence, 18 h; TGF-beta stimulated, 500 pg/mL final | Potency, µM (series often up to 46.1 µM), inactives show top-dose activity, negative = inhibition, most hits filed as inhibitors | 410,000 compounds, 1.2% hits | AID 588855; further: on the % scale 0 is the no-effect control and ±100 the full control effect; nearly all actives have a fitted effect of over 65% in size
#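 Inhibition was scored as loss of TGF-beta-induced (500 pg/mL final, 18 hours, 37 degrees C) GFP in HEPG2 cells carrying a CAGA-GFP reporter, in DMEM with 1% FBS. Well GFP was summed per cell; Activity was normalised to unstimulated and stimulated DMSO wells, then concentration-response fitting.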
# ATXN2 expr inh: reduces ATXN2 reporter expression in HEK-293 cells; HEK-293 ATXN2-luciferase reporter, luminescence, 24 h; AID 1745845; 360,000 compounds, 0.72% hits; Potency, µM (titrated, usually from 57 µM), for the others: top-dose activity change, negative = inhibition, most hits filed as inhibitors; further: on the % scale 0 is the no-effect control and ±100 the full control effect; nearly all actives have a fitted effect of over 55% in size
#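 qHTS (up to 57 uM final) was run with 24 h compound exposure of reporter cells at 37 °C. Each well was multiplexed: SteadyGlo luminescence measured ATXN2-luciferase expression after a fluorogenic Gly-Phe-AFC viability readout (25 uM final).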
# HepG2 viability: counter-screen for TGF-b inhibitors: cytotoxicity in HepG2 cells; HepG2 CAGA-GFP viability, ATP luminescence, 18 h; 410,000 compounds, 0.76% hits; Potency, µM (highest dose often 46.1 µM), inactives show at the highest dose activity change, negative = cytotoxicity, hits mostly cytotoxic; AID 588856
#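 CellTiter-Glo luminescence gave cytotoxicity after 18 hours at 37 degrees C. The cells were HepG2 CAGA-GFP in 1% FBS DMEM, stimulated with 500 pg/mL TGF-beta after compound addition. %Activity was normalised to no-cell wells (complete cell-killing) and DMSO (no toxicity), and curves were fitted and classified.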
# DT40 TDP1 CPT: DT40-hTDP1 cell growth loss with CPT; chicken DT40 Tdp1-/-;hTDP1 cells + 20 nM CPT, ATP luminescence, 48 h; Potency, µM (series often up to 46.2 µM), for the others: at the top dose activity change, negative = growth inhibition, most hits filed as inhibitors; 420,000 compounds, 12% hits; further: on the % scale 0 is the no-effect control and ±100 the full control effect; nearly all actives have a fitted effect of over 55% in size
#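 Chicken DT40 Tdp1-/- cells complemented with human TDP1, 400 cells/well, exposed to compounds plus 20 nM camptothecin for at least 48 h at 37 C; viability read as ATP content by CellTiter-Glo luminescence.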
# An asterisk follows results filed as active; i = inactive; ? = inconclusive; . = no result given; [ ] = dose if it differs, or a comment. Hits are enriched below; roughly 17% of the tested compounds scored in any of these assays. The call rests on the fitted dose curve; in most records, active means well fitted curve in the direction sought with a large enough effect; inconclusive means small, poorly fitted or top-dose-only effect, or another doubt; inactive means no such curve, though single readings can be large; an effect the other way counts as inactive or inconclusive. Potency means the concentration at half of the fitted maximal effect.
SMILES,TDP1 cell noCPT,ATXN viability,TGFb SMAD3 inh,ATXN2 expr inh,HepG2 viability,DT40 TDP1 CPT
O=C1CN(C(=O)c2ccc(S(=O)(=O)N3CCCC3)cc2)C(c2ccc(F)cc2)c2cc(Br)ccc2N1 (centres undefined),18µM*,i,-22%,-1%,-25%,?
O=C1[C@H](Cc2ccccc2)NCCCC[C@H](c2ccco2)N1Cc1ccccc1,21µM*,i,?,?,-97%,13µM*
Cc1ccc(C=Nc2ccccc2C(=O)Nc2ccccc2)cc1,12µM*,i,-23%,5%,-14%,?
CC(C)COc1ccc(C(=O)CCN2CCCCC2)cc1,2.9µM*,i,?,-23%,-95%,5.2µM*
COc1ccc(OCc2cccc(C(=O)Nc3ccc(CN4CCCCC4)cc3)c2)cc1,?,i,?,-30%,-59%,?
Cc1ccc(C(=O)N2CCN(c3ccc([N+](=O)[O-])c(N4CCOCC4)c3)CC2)cc1,?,i,-21%,-2%,-13%,29µM*
Cc1cscc1-c1nc(NCC2CC2)nc2ccsc12,?,i,4%,15%,-1%,?
O=C(CSc1nnc(-c2cccnc2)s1)Nc1ccnc2ccccc12,0.52µM*,i,-29%,-8%,-22%,1.2µM*
COc1cc(NC(=O)CN2C(=O)c3ccccc3Sc3ccc(C(=O)N4CCCC4)cc32)cc(OC)c1,?,i,-4%,16%,1%,1%
CCC1CN(C(=O)NCc2cccc(OC)c2)c2ccccc2O1 (centres undefined),15µM*,i,?,-10%,-5%,?
CC(C)(C)OC(=O)N1CCC(NC(=O)c2[nH]cnc2C(=O)Nc2cccc(Cl)c2)CC1,?,.,?,-18%,7%,?
Cc1c(C(=O)Oc2ccc(Br)cc2)sc2ncn(Cc3ccccc3F)c(=O)c12,-13%,i,-21%,0%,-26%,-7%
CC1(C(=O)NCc2ccccc2Br)CCN1C(=O)C1(c2ccc(Cl)cc2)CC1 (centres undefined),?,i,?,-19%,-4%,?
O=C(O)COc1ccc(S(=O)(=O)N2CCCC2)cc1,26%,i,-9%,-3%,-3%,-17%
CCSc1ncc(Cl)c(C(=O)Nc2ccc(S(=O)(=O)N3CCCCC3)cc2)n1,12µM*,i,?,-28%,-19%,21µM*
O=C(NCC(c1cccnc1)N1CCc2ccccc2C1)C(=O)Nc1cccc(Cl)c1 (centres undefined),18µM*,.,0%,.,-1%,21µM*
COc1ccc2c(C(=O)c3ccc(C)cc3)n(Cc3ccc(C(N)=O)cc3)[n+]([O-])c2c1,-25%,i,2%,68%,-11%,?
Cn1cc(S(=O)(=O)N2CCCC2)cc1C(=O)N1CCN(c2cccc(Cl)c2)CC1,?,i,?,-15%,-23%,?
COc1ccc(Cl)cc1CC1(C)C(=O)Nc2ccc(-c3ccccc3OC)cc21 (centres undefined),12µM*,i,?,?,-94%,21µM*
C/C(=N\Nc1nc(N2CCCCCC2)nc(N2CCCCCC2)n1)c1ccccc1,?,i,0%,.,-7%,?
CC(C)(C)OC(=O)C(C1NC(C(=O)O)C(C)(C)S1)N1C(=O)c2ccccc2C1=O (centres undefined),-9%,i,24%,5%,-2%,9%
O=C1CCCC2=C1C(c1ccc(Cl)cc1)n1c(s/c(=C\c3ccc4ccncc4c3)c1=O)=N2 (centres undefined),21µM*,i,19%,-1%,-50%,?
Cc1cc(C)c(CSc2nnc(C)n3c2cc2occc23)c(C)c1,21µM*,.,?,.,-101%,18µM*
CCOc1ccccc1CNC(=O)c1oc2c(c1C)-c1[nH]ncc1CC2,16µM*,.,0%,.,-28%,16µM*
CCOC(=O)C1=C(COC(=O)CCOc2ccc(C)cc2)NC(=O)NC1C (centres undefined),5.8µM*,?,-3%,?,-31%,6.5µM*
SMILES,TDP1 cell noCPT,ATXN viability,TGFb SMAD3 inh,ATXN2 expr inh,HepG2 viability,DT40 TDP1 CPT
COc1cc(-c2nnc(Sc3ccc(C(F)(F)F)cc3[N+](=O)[O-])o2)cc(OC)c1OC,23µM*,i,-2%,0%,2%,21µM*
CCCc1[nH]n(-c2ccc([N+](=O)[O-])cc2)c(=O)c1C=NCCc1ccc(OC)c(OC)c1,?,i,11%,.,-7%,?
Cc1nn(C(=O)c2ccc(Cl)cc2)c(C)c1S(=O)(=O)N1CCCCCC1,5%,i,10%,4%,1%,5%
COCCCNC(=O)C1CCN(c2nc(C)cc(C)n2)CC1,2%,i,-11%,-6%,11%,7%
COc1cccc(N2CCN(S(=O)(=O)c3ccc(-c4coc(C)n4)cc3)CC2)c1,21µM*,i,?,.,-19%,?
O=C(COC(=O)c1ccco1)c1ccc(Cl)cc1,1.3µM*,i,1%,10%,-14%,-90%
CCC(=O)c1ccc(OCC(=O)N2CCc3cc(OC)c(OC)cc3C2)cc1,-27%,i,7%,-7%,-8%,-27%
CCO[C@H]1OC(C(N)=O)=C[C@@H](c2csc3ccccc23)[C@@H]1CCCO,2%,i,6%,2%,-10%,-2%
c1ccc2c(c1)CC1(CCCCC1)n1nnnc1-2,23µM*,i,0%,-4%,8%,15µM*
COc1cc2cc(CNc3ccccc3)c(=O)n(CC(=O)Nc3ccccc3)c2cc1OC,18µM*,.,?,13%,-30%,?
Cc1ccc(C(=O)NC(NCc2ccccc2)C(Cl)(Cl)Cl)cc1 (centres undefined),-7%,i,?,-7%,20%,3%
CCn1ccnc1CNC(=O)c1ccc2oc(C(C)C)nc2c1,0%,i,27%,6%,1%,-8%
c1ccc(-n2nnc3c(N4CCOCC4)ncnc32)cc1,?,i,10%,?,-38%,-11%
CCOC(=O)C1CCN(c2nc(-c3ccc(C)cc3)nc3ccccc23)CC1,-29%,i,-1%,.,7%,2%
CCCCC[C@@H](C)N1C[C@@H](COCc2ccccc2)Oc2cc(N3CC[C@@H](O)C3)ccc2S1(=O)=O,16µM*,.,.,?,.,?

# Assay outcomes: PubChem, National Center for Advancing Translational Sciences (NCATS)
